PubChem BioAssay (NCATS)
Inconclusive results are not listed. Active and inactive are the calls of the source. Calls come from the whole dose curve; as a rule, active = well fitted curve in either direction with a large enough effect (not every such curve was filed as active); inconclusive = small, poorly fitted or top-dose-only effect, or another doubt; inactive = flat fitted curve, though single readings scatter.

Assay: Stat Signaling Pathway (AID 446)
Conditions: ME-180 (cervical carcinoma) SIE beta-lactamase reporter, IL-6 stimulated, 5 h; series mostly up to 17.2 µM; activity, negative = inhibition: at the top concentration
Protocol: NCGC Assay Overview: The IL-6/STAT signaling pathway was assayed in ME-180 cervical carcinoma cells by a beta-lactamase reporter gene controlled by a STAT Inducible Element (SIE). This reporter is induced by IL-6 at 40 pM AC50 and inhibited by the pan JAK inhibitor, 2-(1,1-Dimethylethyl)-9-fluoro-3,6-dihydro-7H-benz[h]-imidaz[4,5-f]isoquinolin-7-one, at approximately 10 nM AC50. Plated cells were incubated overnight and on the following day, stimulated with 40 pM IL-6 for 5 hrs. The assay was screened at the AC50 of IL-6 activation to identify both inhibitors and activators of IL-6/STAT signaling.
NCGC Assay Protocol Summary: Cells were trypsinized, washed in assay medium (AM, OPTI MEM with 0.5% fetal bovine serum, 0.1 mM nonessential amino acids, 1 mM sodium pyruvate, 10mM HEPES pH 7.3, 100U/ml penicillin, and 100 ug/ml streptomycin) and suspended at 6 x 10e5/ml in AM. Approximately […] cells in 5 uL/well was dispensed into 1536 well plates and the cells were incubated overnight at 37 C. 23 nL of compound were delivered by a pin tool and 1 uL of IL-6 (40 pM final concentration in AM) was added. After centrifugation at 1000 rpm for less than a minute, plates were incubated at 37C for 5 hrs. One uL of detector mix (LiveBLAzerTM, Invitrogen) was added, the plates incubated at room temperature for 2.5 hrs, and fluorescence intensity at 460 and 530 nm emission was measured at 405 nm excitation by an Envision (Perkin Elmer) or Safire II (Tecan). Data were normalized by GeneData to the controls for AC90 stimulation (300 pM IL-6) and to AC90 inhibition (125 nM Jak inhibitor, 40 pM IL-6 in AM).
% is set by controls: 0 for no effect and ±100 for the full control effect.

Structure (SMILES)	activity, negative = inhibition	outcome
CCCCn1c(O)c(C=NCCN2CCCCC2)c(=O)[nH]c1=O	7.5% (inactive)	
CC(C)NC(=O)N1CC[C@@]2(CCCNC2)C1	-2.32% [at 7.69 µM] (inactive)	
O=C(Nc1ccccc1)N1CC[C@@]2(CCCNC2)C1	-8.7% [at 7.69 µM] (inactive)	
CC(C)CN1CCCC2(CCN(C(=O)c3ccncc3)CC2)C1	-4.93% [at 7.69 µM] (inactive)	
CN[C@@H](C)[C@H]1CC[C@@H](N)[C@@H](O[C@@H]2[C@@H](O)[C@@H](O[C@H]3OC[C@@](C)(O)[C@@H](NC)[C@@H]3O)[C@H](N)C[C@@H]2N)O1 (tested in a mixture with another compound)	-12.3% (inactive)	
CCN1C[C@@]2(COC)[C@H]3[C@@H](OC)[C@H]4C1[C@@]3([C@H](OC)C[C@@H]2O)[C@H]1C[C@@]2(O)[C@@H](OC(=O)c3ccccc3)[C@@H]1[C@@]4(OC(C)=O)[C@H](O)[C@@H]2OC	10.2% (inactive)	
Oc1ccc2c3c1O[C@H]1[C@@H](O)CC[C@]4(O)[C@H](C2)N(CC2CCC2)CC[C@@]314	3.68% (inactive)	
O=C(Oc1ccccc1)N1CCC2(CCCN(Cc3ccccc3)C2)CC1	-2.42% [at 7.69 µM] (inactive)	
NC[C@H](O)c1ccc(O)cc1		inactive
CN1[C@@H]2CCC[C@H]1CC(=O)C2	5.83% (inactive)	
c1cnc(N2CCCC3(CCNCC3)C2)nc1	-8.67% [at 7.69 µM] (inactive)	
O=C(Oc1ccccc1)N1CCC2(CC1)CN(C(c1ccccc1)c1ccccc1)C2	-2.87% [at 7.69 µM] (inactive)	
c1csc(CN2CC[C@@]3(CCCNC3)C2)n1	1.21% [at 7.69 µM] (inactive)	
CN1[C@H]2CC(=O)C[C@@H]1[C@@H](O)C2	6.69% (inactive)	
CN1CCCC2(CCN(C(=O)c3ccncc3)CC2)C1	-1.95% [at 7.69 µM] (inactive)	
Clc1ccc(CO[C@@H](Cn2ccnc2)c2ccc(Cl)cc2Cl)cc1	-4.06% (inactive)	
O=C(NCNC(=O)N[C@H]1C(=O)NC(=O)N1CO)N[C@H]1C(=O)NC(=O)N1CO	3.56% (inactive)	
CC(C)CN1CC[C@@]2(CCCN(C(=O)Oc3ccccc3)C2)C1	0.491% [at 7.69 µM] (inactive)	
c1ccc(CN2CCC3(CCNCC3)CC2)cc1	-0.0973% [at 7.69 µM] (inactive)	
CN(C)[C@@H]1C(=O)C(C(N)=O)=C(O)[C@]2(O)C(=O)C3=C(O)c4c(O)cccc4[C@@](C)(O)[C@H]3[C@H](O)[C@@H]12	-14.1% (inactive)	

Structure (SMILES)	activity, negative = inhibition	outcome
O=C(Oc1ccccc1)N1CCC2(CCN(Cc3ccncc3)CC2)CC1	-1.65% [at 7.69 µM] (inactive)	
C=C1[C@@H]2C[C@@]3([C@H]1O)[C@H]1C[C@@H]4[C@@]5(C)CC[C@H](O)[C@]4([C@H]1N(CC)C5)[C@H]3C[C@H]2O	-3.94% (inactive)	
O=C(Oc1ccccc1)N1CCC2(CCCN(Cc3nccs3)C2)CC1	-11% [at 7.69 µM] (inactive)	
c1ccc(N2CCC3(CCNCC3)CC2)nc1	14.1% [at 7.69 µM] (inactive)	
Cc1noc(C)c1C(=O)N1CCC2(CCCN(CC(C)C)C2)CC1	-0.167% [at 7.69 µM] (inactive)	
COc1cc2c(cc1O)C[C@H]1c3c(cc(O)c(OC)c3-2)CCN1C	4.44% (inactive)	
CN1[C@@H]2CC[C@H]1CC(O)C2 (stereo not given in full)	-4.36% (inactive)	
CC(C)CN1CC2(CCN(C(=O)Oc3ccccc3)CC2)C1	-3.61% [at 7.69 µM] (inactive)	
COCC(=O)N1CCC2(CCCN(Cc3ccncc3)C2)CC1	-0.0665% [at 7.69 µM] (inactive)	
C[C@H]1C(=O)O[C@@H]2CCN3CC=C(COC(=O)[C@@](C)(O)[C@@]1(C)O)[C@H]23	3.09% (inactive)	
COc1ccc(NC(=O)N2CC3(CCN(C(=O)Oc4ccccc4)CC3)C2)cc1	-26% [at 7.69 µM] (inactive)	
CN1CC[C@@]2(CCCN(C(=O)c3ccncc3)C2)C1	-5.99% [at 7.69 µM] (inactive)	
O=C(Nc1ccccc1)N1CC2(CCN(C(=O)Oc3ccccc3)CC2)C1	-11.5% [at 7.69 µM] (inactive)	
c1ccc(N2CCCC3(CCNCC3)C2)cc1	4.25% [at 7.69 µM] (inactive)	
CN(C)[C@@H]1C(=O)C(C(N)=O)=C(O)[C@]2(O)C(=O)C3=C(O)c4c(O)ccc(Cl)c4[C@](C)(O)[C@H]3C[C@@H]12	0.873% (inactive)	
CC(=O)O[C@H]1CC[C@@]2(C)C(=CC[C@@H]3[C@H]2CC[C@]2(C)C(=O)CC[C@H]32)C1	10.2% (inactive)	
NCC#Cc1ccccc1	7.87% [at 38 µM] (inactive)	
CN1Cc2c(ccc3c2OCO3)[C@@H]2[C@@H](O)Cc3cc4c(cc3[C@@H]21)OCO4	-3.13% (inactive)	
CC[C@H]1CN2CC[C@@H]1C[C@H]2[C@@H](O)c1ccnc2ccc(OC)cc12	4.5% (inactive)	
COc1ccc(NC(=O)N2CC[C@@]3(CCCN(C(=O)Oc4ccccc4)C3)C2)cc1	-7.94% [at 7.69 µM] (inactive)	
